High-throughput results deposited in PubChem by National Center for Advancing Translational Sciences (NCATS).
SMN2 splice enh – enhancers of SMN2 splice variant expression | HEK293 SMN2-luciferase splicing reporter, luminescence, 30-36 h | Potency, µM (highest dose often 46.1 µM), without a hit: top-dose activity change, positive = activation, hits mostly activators | 210,000 compounds, 2.8% hits | AID 1458; note: % of control where 0% means no effect; nearly all actives have a fitted effect of over 55% in size
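HEK293 cells carry an SMN2 […]–luciferase reporter in which exon 7 inclusion puts luciferase in frame. Cells were plated 10-12 h before compound addition, then incubated 30-36 h at 37C. ONE-Glo luminescence was read; sodium butyrate at 4.5 mM final served as control.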
KinaseGlo FLuc – blocks Kinase-Glo luciferase, a counter-screen artifact. Kinase-Glo luciferase, ATP luminescence, 8 min. 200,000 compounds, 0.28% hits. AID 1379. Q27757. Potency, µM (doses to about 38.3 µM), for inactives: top-dose activity change, negative = inhibition, actives largely listed as inhibitors; note: % is set by controls: 0 for no effect and ±100 for the full control effect; nearly all actives have a fitted effect of over 60% in size
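Compounds were added to a substrate mix at pH 7.2 (50 mM imidazole, 10 uM ATP, within the enzyme's linear range), followed by Kinase-Glo detection reagent; luminescence was measured after 8 minutes at ambient temperature.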
Rab9 promoter act – Rab9 promoter activation; 320,000 compounds, 2.8% hits; Potency, µM (titrated, usually from 9.22 µM), without a hit: at the highest dose activation, negative = inhibition, usual class: activators; Huh7 Rab9 promoter-luciferase reporter, luminescence, 24 h; note: % of control where 0% means no effect; nearly all actives have a fitted effect of over 60% in size
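Huh7 reporter line, Rab9 promoter upstream of luciferase. Compound exposure 24 h at 37 °C in reduced-serum medium with 10% FBS. Read-out: luminescence.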
ELG1 genotoxic – induces genotoxicity in HEK293T cells with luciferase-tagged ELG1; Potency, µM (top dose mostly 46 µM), for inactives: top-dose activity change, positive = activation, usual class: activators; HEK293T ELG1-luciferase reporter, luminescence, 16 h; 330,000 compounds, 1.3% hits; note: % of control where 0% means no effect; nearly all actives have a fitted effect of over 60% in size
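16 hr compound incubation (37 °C, 5% CO2) of HEK293T cells carrying luciferase-tagged ELG1; luciferase then measured by ONE-Glo luminescence after 30 min at RT.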
NPC1 promoter act – activates the NPC1 promoter. Potency, µM (titrated, usually from 9.22 µM), without a hit: top-dose activation, hits mostly activators. 320,000 compounds, 2.4% hits. Huh7 NPC1 promoter luciferase reporter, 24 h; note: % of control where 0% means no effect; nearly all actives have a fitted effect of over 60% in size
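Readout is luciferase luminescence, reflecting NPC1 promoter activation in stably transfected Huh7 cells after 24 h compound exposure at 37 °C in reduced-serum medium with 10% FBS.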
FLuc modulator – inhibits or activates purified firefly luciferase, miR-21 counter-screen | P08659 | purified FLuc, Km substrates, luminescence inhibition | Potency, µM (series often up to 57.5 µM), for inactives: at the highest dose activity change, negative = inhibition, hits mostly inhibitors | 360,000 compounds, 6.9% hits | AID 588342;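 note: plate controls were vehicle for no effect and reference inhibitor for full effect; nearly all actives have a fitted effect of over 55% in size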
Target sequence (P08659 whole entry, looked up): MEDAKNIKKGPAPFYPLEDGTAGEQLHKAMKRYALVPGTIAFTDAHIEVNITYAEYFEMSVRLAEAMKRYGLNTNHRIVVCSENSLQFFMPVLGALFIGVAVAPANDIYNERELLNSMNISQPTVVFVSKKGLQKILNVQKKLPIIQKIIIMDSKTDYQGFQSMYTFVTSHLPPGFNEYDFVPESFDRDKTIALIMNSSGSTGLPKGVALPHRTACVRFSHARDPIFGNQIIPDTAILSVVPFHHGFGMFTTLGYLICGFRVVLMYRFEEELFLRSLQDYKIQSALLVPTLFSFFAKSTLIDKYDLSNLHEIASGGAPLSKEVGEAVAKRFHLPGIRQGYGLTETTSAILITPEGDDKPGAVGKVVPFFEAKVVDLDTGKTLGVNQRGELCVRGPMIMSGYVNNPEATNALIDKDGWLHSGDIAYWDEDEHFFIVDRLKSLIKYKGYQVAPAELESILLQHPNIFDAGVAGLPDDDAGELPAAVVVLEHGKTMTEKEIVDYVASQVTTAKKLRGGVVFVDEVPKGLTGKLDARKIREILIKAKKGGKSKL
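Biochemical qHTS of compounds, final roughly 60 µM downward over six points, against 10 nM purified firefly luciferase using Km concentrations of substrates (10 uM D-luciferin, 10 uM ATP) in Tris acetate pH 7.5 buffer; luminescence output.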
Starred values were filed as active, the others as inactive; ? = inconclusive; · = no result given; [ ] = dose if it differs, or a comment. A selection: hits, their analogues and other compounds. The true share with any hit is near 7.3%. Calls come from the whole dose curve; as a rule, active = well fitted curve in the direction sought with a large enough effect; inconclusive = small, poorly fitted or top-dose-only effect, or another doubt; inactive = no such curve, though single readings can be large; an effect the other way counts as inactive or inconclusive. Potency is the fitted concentration of half-maximal effect.

SMILES	SMN2 splice enh	KinaseGlo FLuc	Rab9 promoter act	ELG1 genotoxic	NPC1 promoter act	FLuc modulator
Cc1cc(C)c(S(=O)(=O)Nc2ccc(-c3ccc(N4CCCCC4)nn3)cc2)c(C)c1	·	·	·	·	·	13µM*
Cc1ccc(OCCn2ncc3ccccc3c2=O)c(C)c1	·	·	12%	5%	5%	-16%
Cn1/c(=N/NC(=O)c2ccccc2F)sc2ccccc21	?	0%	2.8µM*	?	?	15µM*
NC(=O)c1ccccc1NC(=O)CSc1nc2ccccc2c(=O)[nH]1	·	·	7%	-4%	0%	1%
CC(C)(C)c1ccc(C(=O)Nc2ccc([N+](=O)[O-])cn2)cc1	2.8µM*	1%	1µM*	?	0.71µM*	1.9µM*
CC(C)OC(=O)c1cc(NC(=O)c2nn(C)cc2Br)cc(C(=O)OC(C)C)c1	7%	0%	-3%	7%	-4%	-1%
COc1ccc(OCc2nc(C#N)c(NCc3ccccc3Cl)o2)cc1	19%	·	·	·	·	-2%
COc1ccccc1/C=N/NC(=O)c1cccc(NC(=O)c2ccccc2C)c1	·	·	1%	-18%	-3%	15µM*
CCOc1cc(C(=O)Nc2ccc(S(=O)(=O)Nc3onc(C)c3C)cc2)cc(OCC)c1OCC	·	·	·	-4%	·	·
Cn1ccc(C(=O)Nc2ccc(Br)cc2Br)n1	5µM*	-18%	3.2µM*	4.6µM*	3.5µM*	3µM*
O=C(CNC(=O)c1cccs1)c1ccc([N+](=O)[O-])cc1	?	-2%	2.8µM*	?	?	24µM*
CC(=O)N1c2ccc(S(=O)(=O)N(C)CC(=O)N(Cc3ccccc3)C(C)C)cc2CC1C (stereo unspecified)	·	·	·	·	·	-7%
CCOC(=O)c1[nH]c2ccc(F)cc2c1NC(=O)c1ccccc1C(=O)O	·	·	6%	11%	18%	-19%
Cc1ccc(C(=O)/C=C/NCc2ccc(F)cc2)cc1	29%	0%	5%	10%	-3%	17µM*
Cc1cc(C)c(CN2C(=O)c3ccccc3S(=O)(=O)c3ccc(C(=O)OCC4CCCO4)cc32)c(C)c1 (stereo unspecified)	·	·	·	·	·	-2%
O=C(NCCCN1CCOCC1)c1cc(-c2ccccc2)nc2ccccc12	·	·	-1%	8%	-2%	-3%
Cc1ccc(C(=O)Nc2ccc(N3CCN(S(C)(=O)=O)CC3)cc2)cc1C	·	-3%	1%	-2%	0%	7%
Cc1cc2c(cc1C)N(CC(=O)N1CCCC1)C(=O)CC(c1ccccc1)=N2	26%	-6%	18%	?	3%	13µM*
COC(=O)c1sc(NC(=O)c2ccncc2)nc1C	·	·	12%	4%	-2%	24µM*
CC(C)CCNC(=O)c1ccc2c(c1)nc1n2CCCCC1	·	·	·	·	·	6µM*
Cc1ccc(/C=C/c2nnc(-c3cccs3)o2)cc1	10µM*	-6%	0.89µM*	?	0.35µM*	1.7µM*
COc1ccc(O)c(C2=Nc3ccccc3N=C(c3ccccc3)C2)c1	?	·	0%	-12%	4%	0%
O=C1NC(=Nc2ccccc2)S/C1=C\c1cccs1	·	·	3.2µM*	?	3.2µM*	12µM*
COc1ccc(C(CNC(=O)COc2ccc(Cl)c(C)c2)N2CCOCC2)cc1 (stereo unspecified)	·	·	·	·	·	-9%
COCCn1c(C)cc(C(=O)CSc2nnnn2C2CCCC2)c1C	·	·	?	?	0.1µM*	0.085µM*
SMILES	SMN2 splice enh	KinaseGlo FLuc	Rab9 promoter act	ELG1 genotoxic	NPC1 promoter act	FLuc modulator
O=C(O)c1cccc(-n2cnc3cccnc32)c1	-3%	·	·	·	·	-13%
Clc1ccc(-c2nnc(N3CCCC3)nn2)cc1	6.3µM*	-10%	0.32µM*	?	?	1.2µM*
CC(=O)c1sc(NC(=O)c2cc(=O)c3ccccc3o2)nc1C	11µM*	-21%	3.2µM*	?	2.5µM*	7.6µM*
CCOc1ccc(-c2nnn(CC(=O)N3CCCC(C)C3)n2)cc1 (stereo unspecified)	-9%	4%	-7%	-4%	-8%	?
O=C(Nc1nc2ccccc2s1)c1ccc(OCC2CCCO2)cc1 (stereo unspecified)	·	·	0.4µM*	?	3.2µM*	0.76µM*
COc1cc2c(cc1OC)-c1cc3cc(OC)c(OC)cc3c(=O)n1CC2	?	0%	·	·	·	·
COc1ccc(C2c3[nH]c4ccccc4c3CCN2C(=O)Cc2nonc2C)c(F)c1 (stereo unspecified)	·	·	?	10%	20%	4.8µM*
O=C(N/N=C/c1cccs1)c1cc(-c2ccc3ccccc3c2)n[nH]1	-1%	1%	-9%	0%	7%	-16%
COc1ccc(C(=O)CSc2ccccc2C(=O)O)cc1	11µM*	0%	?	19%	2.2µM*	9.5µM*
O=C(NCCCc1ccccc1)c1ccc([N+](=O)[O-])cc1Cl	·	·	?	?	?	8.5µM*
CC(=O)OC[C@H]1O[C@@H](n2ncc(=O)[nH]c2=O)[C@H](OC(C)=O)[C@@H]1OC(C)=O	10µM*	-1%	1%	-13%	-5%	-2%
CCc1nc(Oc2cccc(F)c2)c2oc3ccccc3c2n1	·	·	·	·	·	-2%
COC(=O)C(Cc1c[nH]c2ccccc12)NC(=O)c1ccccc1Br (stereo unspecified)	·	·	-1%	0%	0%	4.3µM*
CC1CCCCN1S(=O)(=O)c1ccc2c(c1)oc(=O)n2CC(=O)Nc1ccc(Cl)cc1 (stereo unspecified)	·	·	·	·	·	-16%
O=C(COc1ccc2c3c(c(=O)oc2c1)CCC3)Nc1ccccn1	·	·	5µM*	1.6µM*	0.4µM*	0.27µM*
O=C(CCC1COc2ccccc2O1)NCC1COc2ccccc2O1 (stereo unspecified)	-18%	0%	-1%	-1%	-3%	0%
COc1cccc2c1Oc1ncccc1N(C(=O)CCC(=O)NCc1ccc(OC(C)C)cc1)C2	·	·	·	·	·	-8%
C/C(Cc1ccccc1)=N\NC(=O)c1ccc(F)cc1	-36%[1.84 µM]	0%	0%	4%	4%	-9%
CC(=O)Nc1ccc(NC(=O)/C=C/c2ccc3c(c2)OCO3)cc1	9%	1%	19%	9%	13%	?
O=C(Nc1cccc(S(=O)(=O)Nc2ccc(Cl)cc2)c1)c1ccc(Cl)nc1	·	·	-23%	0%	-21%	3%
Cc1cccc(NC(=O)c2ccccc2-c2ccccc2)c1	-4%	3%	-8%	-2%	-7%	1%
COCCNC(=O)c1ccccc1NC(=O)Nc1ccccc1	9%	?	2%	0%	-4%	27µM*
COc1ccc(C(=O)NCCC2=CCCCC2)cc1	2.5µM*	-5%	0.32µM*	1.5µM*	0.35µM*	0.85µM*
O=C(Nc1ccc2c(c1)OCCO2)c1cccnc1	?	-10%	4µM*	?	?	?
CC1=C(C(=O)Nc2ccc(CC(=O)NCc3ccc(OC(C)C)cc3)cc2)SCCO1	·	·	12%	9.2µM*	?	2.7µM*
Cc1cccc2cc(CN(CCCO)C(=O)Nc3cccc(Cl)c3)c(=O)[nH]c12	-16%	-5%	-9%	-6%	-3%	21µM*
COc1cn(CC(=O)Nc2ccc(F)cc2)c(CN2CCCCC2)cc1=O	·	·	·	·	·	-1%
CCOc1ccccc1N(CC)C(=O)c1noc2c1COc1ccc(C)cc1-2	·	·	·	·	·	0%
